PLC-beta3 inh: PLC-beta3 (human) inhibition, primary screen. Q01970. Purified PLC-beta3, fluorogenic substrate, fluorescence. inhibition, % at 12.2 µM. 370,000 tested, 0.18% active. AID 720704; in the data active means inhibition above about 11%
UHRF1 binding: UHRF1 methyl-DNA binding inhibition; Q96T88; UHRF1 binding to methylated oligo, TR-FRET; inhibition, % at 4.4 µM; 370,000 tested, 0.75% active; in the data active means inhibition above about 21%;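 further: UHRF1 SRA domain binding a hemimethylated CpG hairpin DNA probe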
MBD2 DNA inh: blocks human MBD2 binding to methylated DNA; Q9UBB5; TR-FRET, MBD2 binding to methylated oligonucleotide; inhibition, % at 4.4 µM; 370,000 tested, 0.31% active; AID 686964; in the data active means inhibition above about 13%
Target sequence (Q9UBB5 whole entry, looked up): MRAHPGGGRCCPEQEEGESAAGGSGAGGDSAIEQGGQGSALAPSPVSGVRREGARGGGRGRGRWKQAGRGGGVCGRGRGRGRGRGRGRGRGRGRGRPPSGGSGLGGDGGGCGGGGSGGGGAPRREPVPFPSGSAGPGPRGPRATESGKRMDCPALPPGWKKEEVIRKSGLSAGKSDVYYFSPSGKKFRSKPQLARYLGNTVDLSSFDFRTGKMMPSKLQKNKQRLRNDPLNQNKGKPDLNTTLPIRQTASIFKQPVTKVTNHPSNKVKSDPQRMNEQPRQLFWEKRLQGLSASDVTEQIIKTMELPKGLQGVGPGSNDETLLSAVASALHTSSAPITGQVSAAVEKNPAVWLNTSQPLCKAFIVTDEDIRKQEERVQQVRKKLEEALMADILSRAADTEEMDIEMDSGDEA
LEDGF integ inh: blocks HIV-1 LEDGF/p75-dependent DNA integration. inhibition, % at 3.7 µM. 370,000 tested, 0.64% active. TR-FRET IN-LEDGF/p75 DNA integration, Eu/Cy5;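 active means inhibition above the screen-wide mean plus 3 SD, cut at about 13% in these data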;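 further: signal is the Cy5 over europium emission ratio at 671 and 618 nm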
PLC-gamma1 inh: PLC-gamma1 (human) inhibition, primary screen | purified PLC-gamma1, fluorogenic substrate, fluorescence | inhibition, % at 12.2 µM | 370,000 tested, 0.84% active | AID 720700; in the data active means inhibition above about 9.5%
A number is an active result. Rows were chosen to be rich in hits. Some 2.3% of all compounds tested hit in one or more screens of this group.

Results for CC(C)CCn1c(COc2ccccc2)n[nH]c1=S ?
PLC-beta3 inh: inactive; UHRF1 binding: 21; MBD2 DNA inh: inactive; LEDGF integ inh: inactive; PLC-gamma1 inh: inactive

How did CC(C)N1CCC(C)(C(=O)Nc2cccc(Oc3ccccc3)c2)C1 (configuration not stated) do in these assays?
PLC-beta3 inh: inactive; UHRF1 binding: 31; MBD2 DNA inh: inactive; LEDGF integ inh: inactive; PLC-gamma1 inh: inactive

How did Cc1[nH]c2ccccc2c1C(=O)C(=O)N1CCN(c2cccc(Cl)c2)CC1 do in these assays?
PLC-beta3 inh: inactive; UHRF1 binding: inactive; MBD2 DNA inh: inactive; LEDGF integ inh: inactive; PLC-gamma1 inh: 13

Results for CC(=O)Nc1ccc(S(=O)(=O)/N=C2\C(=O)c3ccccc3C([O-])=C2n2cc[n+](-c3ccccn3)c2)cc1 ?
PLC-beta3 inh: inactive; UHRF1 binding: 44; MBD2 DNA inh: inactive; LEDGF integ inh: inactive; PLC-gamma1 inh: inactive

Results for COc1ccc(NC(=O)CN(c2ccc(C)cc2)S(C)(=O)=O)c(OC)c1 ?
PLC-beta3 inh: inactive; UHRF1 binding: 39.8; MBD2 DNA inh: inactive; LEDGF integ inh: inactive; PLC-gamma1 inh: inactive

What do the screens show for `Cc1ccc(NS(=O)(=O)c2c(C)nc3sccn3c2=O)cc1`?
PLC-beta3 inh: inactive; UHRF1 binding: inactive; MBD2 DNA inh: inactive; LEDGF integ inh: inactive; PLC-gamma1 inh: inactive

How did C/C(=N\Nc1nc2ccccc2[nH]1)c1ccc(N2CCOCC2)cc1 do in these assays?
PLC-beta3 inh: inactive; UHRF1 binding: 33; MBD2 DNA inh: inactive; LEDGF integ inh: inactive; PLC-gamma1 inh: inactive

Results for Cc1cccc2c(=O)c(C(=O)N3CCCCCC3)c[nH]c12 ?
PLC-beta3 inh: inactive; UHRF1 binding: 23; MBD2 DNA inh: inactive; LEDGF integ inh: inactive; PLC-gamma1 inh: inactive

How did S=C(Nc1ccc(Cl)cc1)OC1CCC12CCC(c1ccccc1)CC2 (configuration not stated) do in these assays?
PLC-beta3 inh: inactive; UHRF1 binding: inactive; MBD2 DNA inh: inactive; LEDGF integ inh: inactive; PLC-gamma1 inh: inactive

How did CCOC(=O)c1c(NC(=O)c2ccc(S(=O)(=O)N3CCOCC3)cc2)sc2c1CCN(C)C2 do in these assays?
PLC-beta3 inh: inactive; UHRF1 binding: inactive; MBD2 DNA inh: 15; LEDGF integ inh: inactive; PLC-gamma1 inh: inactive

What do the screens show for `Cc1cc(N2CCN(C(=O)Oc3ccc(-c4ccccc4)cc3)CC2)c2ccccc2n1`?
PLC-beta3 inh: inactive; UHRF1 binding: inactive; MBD2 DNA inh: inactive; LEDGF integ inh: inactive; PLC-gamma1 inh: inactive

What do the screens show for `COc1ccc(C=Nn2c(-c3n[nH]c4c3CCC4)n[nH]c2=S)cc1OCc1ccccc1`?
PLC-beta3 inh: inactive; UHRF1 binding: inactive; MBD2 DNA inh: inactive; LEDGF integ inh: inactive; PLC-gamma1 inh: inactive

Results for O=C(NCc1ccccc1Cl)C1CCC(CNS(=O)(=O)c2cccc3cccnc23)CC1 (configuration not stated) ?
PLC-beta3 inh: inactive; UHRF1 binding: inactive; MBD2 DNA inh: inactive; LEDGF integ inh: inactive; PLC-gamma1 inh: inactive

Results for CCn1c(=O)c(C(=O)NNS(=O)(=O)c2ccc(Br)cc2)c(O)c2ccccc21 ?
PLC-beta3 inh: inactive; UHRF1 binding: 35.3; MBD2 DNA inh: inactive; LEDGF integ inh: inactive; PLC-gamma1 inh: inactive

How did CCN(CC(=O)Nc1ccc(NC(C)=O)cc1)C(=O)c1ccc(N(C)S(=O)(=O)c2ccc(C)cc2)cc1 do in these assays?
PLC-beta3 inh: inactive; UHRF1 binding: 42; MBD2 DNA inh: inactive; LEDGF integ inh: inactive; PLC-gamma1 inh: inactive

What do the screens show for `O=C(Cn1c(=O)oc2cc(S(=O)(=O)N3CCCCC3)ccc21)N1CCCCC1`?
PLC-beta3 inh: inactive; UHRF1 binding: 52; MBD2 DNA inh: inactive; LEDGF integ inh: inactive; PLC-gamma1 inh: inactive

How did CC(C)(C)N1Cc2nnn(Cc3ccccc3)c2-c2ccccc2S1(=O)=O do in these assays?
PLC-beta3 inh: inactive; UHRF1 binding: inactive; MBD2 DNA inh: inactive; LEDGF integ inh: inactive; PLC-gamma1 inh: inactive

Results for Cc1cc2cc(C#N)c(NCCNC(=S)NCCCN3CCOCC3)nc2cc1C ?
PLC-beta3 inh: inactive; UHRF1 binding: inactive; MBD2 DNA inh: inactive; LEDGF integ inh: inactive; PLC-gamma1 inh: inactive

What do the screens show for `Cc1ccc2nc(-c3ccc(F)cc3)c(Cc3cccc(Cl)c3)n2c1`?
PLC-beta3 inh: inactive; UHRF1 binding: 66; MBD2 DNA inh: inactive; LEDGF integ inh: inactive; PLC-gamma1 inh: inactive

How did CC(=O)Nc1ccc(NCN2C(=O)C3C4CCC(C4)C3C2=O)cc1 (configuration not stated) do in these assays?
PLC-beta3 inh: inactive; UHRF1 binding: 29; MBD2 DNA inh: inactive; LEDGF integ inh: inactive; PLC-gamma1 inh: inactive

Results for CN(C)c1ccc(N=Nc2nc3ccccc3n2C)cc1 ?
PLC-beta3 inh: inactive; UHRF1 binding: inactive; MBD2 DNA inh: inactive; LEDGF integ inh: inactive; PLC-gamma1 inh: inactive

What do the screens show for `C[C@H](CO)N1C[C@H](C)[C@@H](CN(C)S(=O)(=O)c2cccs2)Oc2c(NC(=O)Nc3ccccc3)cccc2C1=O`?
PLC-beta3 inh: inactive; UHRF1 binding: inactive; MBD2 DNA inh: inactive; LEDGF integ inh: inactive; PLC-gamma1 inh: inactive

What do the screens show for `CN(C)[C@H]1CCN(c2cccc3c2S(=O)(=O)N(C2CC2)CCCO3)C1`?
PLC-beta3 inh: inactive; UHRF1 binding: inactive; MBD2 DNA inh: inactive; LEDGF integ inh: inactive; PLC-gamma1 inh: inactive

How did COc1cc(S(=O)(=O)N(Cc2cccnc2)Cc2cccc(OC)c2OC)ccc1-n1cnnn1 do in these assays?
PLC-beta3 inh: inactive; UHRF1 binding: 23; MBD2 DNA inh: inactive; LEDGF integ inh: inactive; PLC-gamma1 inh: inactive

Results for CCCc1nc2ccc(Cl)cn2c1Cc1ccc(C)cc1 ?
PLC-beta3 inh: inactive; UHRF1 binding: 21; MBD2 DNA inh: inactive; LEDGF integ inh: inactive; PLC-gamma1 inh: inactive

What do the screens show for `O=C1NC[C@@H](CCCCN2CCN(CCC3CCCCC3)C(=O)C2=O)N(Cc2ccccc2)C1=O`?
PLC-beta3 inh: inactive; UHRF1 binding: inactive; MBD2 DNA inh: inactive; LEDGF integ inh: inactive; PLC-gamma1 inh: 14

What do the screens show for `COc1cc2c(c(OC)c1)[C@H](/C=C/c1ccccc1)[C@@H]([C@H](O)CO)OC2`?
PLC-beta3 inh: inactive; UHRF1 binding: inactive; MBD2 DNA inh: inactive; LEDGF integ inh: inactive; PLC-gamma1 inh: inactive

How did COC(=O)CC1=NN(c2nc3ccccc3s2)C(=O)/C1=C/N(C)C do in these assays?
PLC-beta3 inh: inactive; UHRF1 binding: 79; MBD2 DNA inh: inactive; LEDGF integ inh: inactive; PLC-gamma1 inh: inactive

What do the screens show for `CCC[C@H]1[C@@H](O)CC[C@@]23CCCN2C(=O)CCC[C@@H]13`?
PLC-beta3 inh: inactive; UHRF1 binding: inactive; MBD2 DNA inh: inactive; LEDGF integ inh: inactive; PLC-gamma1 inh: inactive

Results for COc1ccc(OC)c(NC(=O)C(C)N2c3cccc4cccc(c34)S2(=O)=O)c1 (configuration not stated) ?
PLC-beta3 inh: inactive; UHRF1 binding: inactive; MBD2 DNA inh: inactive; LEDGF integ inh: 30; PLC-gamma1 inh: inactive

How did CCc1nc2ccc(C(=O)NCc3cccs3)cn2c1N(CC)CCN(C)C do in these assays?
PLC-beta3 inh: inactive; UHRF1 binding: inactive; MBD2 DNA inh: inactive; LEDGF integ inh: inactive; PLC-gamma1 inh: inactive

Results for COC[C@H]1CCCN1c1cccc2c1S(=O)(=O)N(C1CC1)CCCO2 ?
PLC-beta3 inh: inactive; UHRF1 binding: inactive; MBD2 DNA inh: inactive; LEDGF integ inh: inactive; PLC-gamma1 inh: inactive
